For experiment [1], the target named is Aryl hydrocarbon receptor (Homo sapiens) (UniProt P35869). Description: qHTS assay to identify small molecule that activate the aryl hydrocarbon receptor (AhR) signaling pathway (AID 743085). Also: nearly all actives have a fitted effect of over 15% in size. Also: potency is read from the fitted curve at half-maximal effect.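 As to activation: HG2L7.5c1 human HepG2 liver cells with stably integrated DRE-driven firefly reporter; series mostly up to about 70 µM.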 The essentials: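 A multiplexed format paired cell viability (CellTiter-Fluor fluorescence) with AhR-dependent luciferase output (ONE-Glo luminescence) in the same wells of HepG2 DRE-luc cells after 24 h compound exposure at 37C.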
Chain of Aryl hydrocarbon receptor (Homo sapiens) (P35869 whole entry, looked up): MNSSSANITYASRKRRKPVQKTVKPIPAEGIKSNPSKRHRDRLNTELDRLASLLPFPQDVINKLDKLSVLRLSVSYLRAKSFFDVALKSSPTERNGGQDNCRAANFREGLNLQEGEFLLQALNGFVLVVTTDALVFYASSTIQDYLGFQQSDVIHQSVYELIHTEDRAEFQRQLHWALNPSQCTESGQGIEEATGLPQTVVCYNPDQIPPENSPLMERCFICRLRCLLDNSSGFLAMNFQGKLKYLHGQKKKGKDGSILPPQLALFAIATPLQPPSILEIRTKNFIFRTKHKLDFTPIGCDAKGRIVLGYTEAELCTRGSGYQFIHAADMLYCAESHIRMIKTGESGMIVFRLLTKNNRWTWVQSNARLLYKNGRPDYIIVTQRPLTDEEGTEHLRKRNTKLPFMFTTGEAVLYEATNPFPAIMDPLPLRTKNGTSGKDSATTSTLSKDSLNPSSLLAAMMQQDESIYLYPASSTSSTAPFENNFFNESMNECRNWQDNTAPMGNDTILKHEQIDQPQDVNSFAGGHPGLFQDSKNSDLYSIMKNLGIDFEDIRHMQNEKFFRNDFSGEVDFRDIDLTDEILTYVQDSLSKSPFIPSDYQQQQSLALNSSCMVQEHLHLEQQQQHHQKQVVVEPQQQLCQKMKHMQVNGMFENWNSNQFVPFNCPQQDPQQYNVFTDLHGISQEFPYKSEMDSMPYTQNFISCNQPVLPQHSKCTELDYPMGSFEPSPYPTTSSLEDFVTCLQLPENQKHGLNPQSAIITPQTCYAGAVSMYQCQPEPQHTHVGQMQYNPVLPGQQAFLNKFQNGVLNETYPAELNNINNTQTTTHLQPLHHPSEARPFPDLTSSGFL
(qHTS replaces the single test concentration by a dilution series.)

Experiment [2] can be described thus: qHTS assay to identify small molecule that activate the aryl hydrocarbon receptor (AhR) signaling pathway - cell viability counter screen (AID 743086). Also: nearly all actives have a fitted effect of over 45% in size. Also: potency is read from the fitted curve at half-maximal effect. The essentials:
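HepG2-AhR-luc (HG2L7.5c1) cells, 4000/well, were preincubated 5 h at 37C, exposed to compound in qHTS format for 24 hr at 37C, then given CellTiter-Fluor for 30 min; viability was read as fluorescence in the reporter wells.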

Experiment [3] concerns the target Peroxisome proliferator-activated receptor gamma (Homo sapiens) (UniProt P37231). Nature of the experiment: qHTS assay to identify small molecule antagonists of the peroxisome proliferator-activated receptor gamma (PPARg) signaling pathway (AID 743191; calls by dose curve; also: nearly all actives have a fitted effect of over 30% in size; also: potency is read from the fitted curve at half-maximal effect). A digest of the protocol: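 GeneBLAzer PPARg UAS-bla HEK293H cells carrying a UAS-driven beta-lactamase reporter were plated at 3000 cells/well, preincubated 5 h at 37C, then given compound for 17 h at 37C; LiveBLAzer B/G FRET substrate was read after 1 h at room temperature.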

Experiment [4] in a line: qHTS assay to identify small molecule antagonists of the peroxisome proliferator-activated receptor gamma (PPARg) signaling pathway - cell viability counter screen (AID 743194). Also: nearly all actives have a fitted effect of over 55% in size. Also: potency is read from the fitted curve at half-maximal effect. The essentials:
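PPARg-UAS-bla HEK293H cells were plated, rested 5 h at 37 C, then treated with compounds plus rosiglitazone (50 nM final) for 17 h at 37 C; viability was then read by CellTiter-Glo luminescence after 30 min at room temperature.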

Experiment [5] in a line: qHTS assay for small molecule agonists of the antioxidant response element (ARE) signaling pathway - cell viability counter screen (AID 743203; calls by dose curve; also: nearly all actives have a fitted effect of over 55% in size; also: potency is read from the fitted curve at half-maximal effect). The essentials: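 Cells (ARE-bla HepG2, 2,000/well) receive DMSO-dissolved compounds after a 5 hrs rest. Plates incubate 16 hrs at 37C/5% CO2. CellTiter-Glo luminescence is then recorded after 30 min at room temperature.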
The nature of experiment [6]: qHTS assay for small molecule activators of the heat shock response signaling pathway - cell viability counter screen (AID 743209). Also: nearly all actives have a fitted effect of over 50% in size. A digest of the protocol: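 Quantitative HTS format, Tox21 10K library. HeLa cells carrying an HSE-driven beta-lactamase reporter were treated 5 h at 37 C, then assessed for viability by CellTiter-Glo luminescence.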
Experiment [7] in a line: qHTS assay for small molecule activators of the heat shock response signaling pathway (AID 743210; active = well fitted activation curve with a large enough effect in the signal ratio in the repeat runs, with a control signal flat, not every such curve was filed as active; the % refers to the signal ratio; also: series mostly up to about 63 µM). A digest of the protocol:
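Reporter gene assay: HeLa cells stably bearing an HSE-bla construct, compound treatment 5 h at 37 C, LiveBLAzer substrate 2.5 h at RT, fluorescence intensity.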

Experiment [8] in a line: qHTS assay to identify small molecule agonists of the peroxisome proliferator-activated receptor delta (PPARd) signaling pathway - cell viability counter screen (AID 743211). Also: nearly all actives have a fitted effect of over 55% in size. Also: potency is read from the fitted curve at half-maximal effect. A digest of the protocol:
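Tox21 library compounds, delivered in DMSO, were incubated 17 h with PPARd-bla HEK293H cells; cytotoxicity was taken from CellTiter-Glo luminescence read 30 min after reagent addition.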

The target in experiment [9] is Peroxisome proliferator-activated receptor delta (Homo sapiens) (UniProt Q03181). Description: qHTS assay to identify small molecule agonists of the peroxisome proliferator-activated receptor delta (PPARd) signaling pathway (AID 743212; calls by dose curve). The essentials: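 A PPARd-bla HEK293H line with beta-lactamase under an Upstream Activator Sequence is treated with compounds at 37 C. Substrate loading for 2 h at room temperature precedes the fluorescence measurement.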
Chain of Peroxisome proliferator-activated receptor delta (Homo sapiens) (Q03181 whole entry, looked up): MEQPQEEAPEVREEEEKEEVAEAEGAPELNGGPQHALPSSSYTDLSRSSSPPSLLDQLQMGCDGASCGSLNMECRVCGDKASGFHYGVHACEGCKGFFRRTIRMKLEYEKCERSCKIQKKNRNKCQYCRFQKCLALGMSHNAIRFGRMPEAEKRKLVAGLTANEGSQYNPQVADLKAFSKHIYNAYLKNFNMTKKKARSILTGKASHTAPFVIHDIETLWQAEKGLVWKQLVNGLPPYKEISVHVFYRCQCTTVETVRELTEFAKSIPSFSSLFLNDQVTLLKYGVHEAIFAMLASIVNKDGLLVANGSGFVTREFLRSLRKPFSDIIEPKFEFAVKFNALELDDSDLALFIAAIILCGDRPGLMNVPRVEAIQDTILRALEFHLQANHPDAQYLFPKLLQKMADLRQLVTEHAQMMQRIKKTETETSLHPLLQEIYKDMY

Experiment [10] has as its target Bile acid receptor (Homo sapiens) (UniProt Q96RI1). Nature of the experiment: qHTS assay to identify small molecule agonists of the farnesoid-X-receptor (FXR) signaling pathway (AID 743220; active = well fitted activation curve with a large enough effect in the signal ratio in the repeat runs, not every such curve was filed as active; the % refers to the signal ratio). The essentials:
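Beta-lactamase reporter under UAS control in GeneBLAzer FXR HEK 293T cells (5000/well) measured with LiveBLAzer FRET substrate after 2 h at room temperature. Compound exposure lasted 16 h at 37C.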

A short description of experiment [11]: qHTS assay to identify small molecule agonists of the vitamin D receptor (VDR) signaling pathway - cell viability counter screen (AID 743224). Also: nearly all actives have a fitted effect of over 50% in size. Also: potency is read from the fitted curve at half-maximal effect. The essentials:
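VDR-bla cell line, quantitative HTS format; 16 h compound incubation (37C, 5% CO2); ATP-based CellTiter-Glo luminescence measured in the reporter assay wells.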

Experiment [12] can be described thus: qHTS assay to identify small molecule agonists of the farnesoid-X-receptor (FXR) signaling pathway - cell viability counter screen (AID 743218). Also: nearly all actives have a fitted effect of over 45% in size. Also: potency is read from the fitted curve at half-maximal effect. The essentials: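 In GeneBLAzer FXR-UAS-bla HEK 293T cells, compounds act for 16 h at 37 C. Cell viability is then scored in the reporter wells by CellTiter-Glo, 30 min at RT, luminescence.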
Experiment [13] in a line: qHTS assay to identify small molecule antagonists of the farnesoid-X-receptor (FXR) signaling pathway - cell viability counter screen (AID 743221; active = well fitted cell-killing curve with a large enough effect in the repeat runs, not every such curve was filed as active; also: nearly all actives have a fitted effect of over 50% in size; also: potency is read from the fitted curve at half-maximal effect). The essentials: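 Cytotoxicity is taken from ATP luminescence (CellTiter-Glo, 30 min, room temperature) in FXR-bla HEK 293T cells previously incubated 16 h at 37 C with compound and chenodeoxycholic acid at 50 uM final.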
Experiment [14] concerns the target Vitamin D3 receptor (Homo sapiens) (UniProt P11473). Description: qHTS assay to identify small molecule agonists of the vitamin D receptor (VDR) signaling pathway (AID 743222; calls by dose curve). A digest of the protocol:
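Agonist activity measured in VDR-bla reporter cells. Exposure 16 h, 37C, 5% CO2; detection by B/G FRET substrate, 2 h RT.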

Experiment [15] addresses Peroxisome proliferator-activated receptor gamma (Homo sapiens) (UniProt P37231). Nature of the experiment: qHTS assay to identify small molecule agonists of the peroxisome proliferator-activated receptor gamma (PPARg) signaling pathway (AID 743094; active = well fitted activation curve with a large enough effect in the signal ratio in the repeat runs, not every such curve was filed as active; the % refers to the signal ratio). A digest of the protocol:
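Stably transfected HEK293H cells (GeneBLAzer PPARg UAS-bla) were incubated with test substances for 17 h at 37C after a 5 h pre-incubation; beta-lactamase activity was then detected by FRET substrate fluorescence.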

Experiment [16] is described as follows: qHTS assay to identify small molecule antagonists of the peroxisome proliferator-activated receptor delta (PPARd) signaling pathway - cell viability counter screen (AID 743213). Also: nearly all actives have a fitted effect of over 50% in size. Also: potency is read from the fitted curve at half-maximal effect. The essentials:
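HEK293H PPARd UAS-bla cells, 5 h pre-incubation, compound + L165041 300 nM final, 17 h 37 C; B/G FRET substrate 2 h RT; then CellTiter-Glo 30 min RT, luminescence.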

Experiment [17] in a line: qHTS assay for small molecule agonists of the antioxidant response element (ARE) signaling pathway (AID 743202; active = well fitted activation curve with a large enough effect in the signal ratio in the repeat runs, not every such curve was filed as active; the % refers to the signal ratio; also: potency is read from the fitted curve at half-maximal effect). The essentials: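 Compounds delivered in DMSO to ARE-bla HepG2 cells (2,000 cells/well, pre-incubated 5 h) and left 16 h at 37 C. LiveBLAzer B/G FRET substrate then added for 2 h at RT before fluorescence reading.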
For experiment [18], the target named is Peroxisome proliferator-activated receptor delta (Homo sapiens) (UniProt Q03181). Description: qHTS assay to identify small molecule antagonists of the peroxisome proliferator-activated receptor delta (PPARd) signaling pathway (AID 743215; active = well fitted inhibition curve with a large enough effect in the signal ratio in the repeat runs, not every such curve was filed as active; the % refers to the signal ratio;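 also: cells stimulated with agonist L165041 at 300 nM final during compound exposure; series mostly up to about 62 µM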). The essentials:
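Antagonist-mode beta-lactamase reporter screen: HEK293H cells with UAS-bla under PPARd control, stimulated by 300 nM L165041 (final) alongside test compound for 17 h at 37 C, then FRET fluorescence after 2 h substrate incubation.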

The target in experiment [19] is Vitamin D3 receptor (Homo sapiens) (UniProt P11473). Nature of the experiment: qHTS assay to identify small molecule antagonists of the vitamin D receptor (VDR) signaling pathway (AID 743223; active = well fitted inhibition curve with a large enough effect in the signal ratio in the repeat runs, not every such curve was filed as active; the % refers to the signal ratio). The essentials:
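Quantitative HTS in VDR-bla reporter cells stimulated with 1alpha,25-dihydroxyvitamin D3, 3 nM final. Compound exposure 16 h, 37C, 5% CO2. Read-out: beta-lactamase FRET substrate fluorescence, 2 h RT.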

Experiment [20] deals with Bile acid receptor (Homo sapiens) (UniProt Q96RI1). Description: qHTS assay to identify small molecule antagonists of the farnesoid-X-receptor (FXR) signaling pathway (AID 743217; active = well fitted inhibition curve with a large enough effect in the signal ratio in the repeat runs, not every such curve was filed as active; the % refers to the signal ratio). A digest of the protocol:
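Beta-lactamase reporter under UAS control in HEK 293T cells; compound exposure 16 h at 37 °C in the presence of chenodeoxycholic acid (50 uM final); signal from B/G FRET substrate after 2 h at room temperature.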

Records with an inconclusive call do not appear. Calls of active or inactive are those of the source. Unless noted, calls follow the shape of the dose curve; as a rule, active = well fitted curve in the direction sought with a large enough effect in the repeat runs; inconclusive = weak or mixed curves; inactive = no such curve, though single readings can be large; an effect the other way counts as inactive or inconclusive.

Chain of Vitamin D3 receptor (Homo sapiens) (P11473 whole entry, looked up): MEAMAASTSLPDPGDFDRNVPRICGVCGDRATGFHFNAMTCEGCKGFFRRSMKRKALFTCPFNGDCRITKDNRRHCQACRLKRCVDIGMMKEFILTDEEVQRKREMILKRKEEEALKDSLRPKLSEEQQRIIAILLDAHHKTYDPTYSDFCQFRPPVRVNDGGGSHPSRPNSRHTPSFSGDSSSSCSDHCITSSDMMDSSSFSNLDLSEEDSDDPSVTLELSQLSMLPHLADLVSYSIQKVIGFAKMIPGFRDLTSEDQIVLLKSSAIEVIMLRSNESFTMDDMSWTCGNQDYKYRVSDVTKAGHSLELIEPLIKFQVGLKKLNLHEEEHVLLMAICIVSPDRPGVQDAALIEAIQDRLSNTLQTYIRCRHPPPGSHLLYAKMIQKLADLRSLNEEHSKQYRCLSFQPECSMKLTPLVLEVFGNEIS
Chain of Peroxisome proliferator-activated receptor gamma (Homo sapiens) (P37231 whole entry, looked up): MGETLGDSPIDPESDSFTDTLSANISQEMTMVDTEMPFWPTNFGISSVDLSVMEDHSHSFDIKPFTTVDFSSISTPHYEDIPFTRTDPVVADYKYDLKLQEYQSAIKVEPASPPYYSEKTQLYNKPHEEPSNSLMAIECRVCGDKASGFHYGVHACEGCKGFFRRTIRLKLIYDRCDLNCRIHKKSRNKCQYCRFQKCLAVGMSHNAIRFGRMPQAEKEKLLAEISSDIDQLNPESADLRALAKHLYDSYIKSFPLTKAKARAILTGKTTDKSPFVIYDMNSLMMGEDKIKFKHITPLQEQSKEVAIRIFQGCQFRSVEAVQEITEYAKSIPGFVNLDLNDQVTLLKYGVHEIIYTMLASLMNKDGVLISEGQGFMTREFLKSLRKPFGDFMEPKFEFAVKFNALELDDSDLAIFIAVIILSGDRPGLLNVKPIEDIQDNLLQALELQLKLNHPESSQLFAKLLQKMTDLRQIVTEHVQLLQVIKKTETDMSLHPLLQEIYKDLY
Chain of Bile acid receptor (Homo sapiens) (Q96RI1 whole entry, looked up): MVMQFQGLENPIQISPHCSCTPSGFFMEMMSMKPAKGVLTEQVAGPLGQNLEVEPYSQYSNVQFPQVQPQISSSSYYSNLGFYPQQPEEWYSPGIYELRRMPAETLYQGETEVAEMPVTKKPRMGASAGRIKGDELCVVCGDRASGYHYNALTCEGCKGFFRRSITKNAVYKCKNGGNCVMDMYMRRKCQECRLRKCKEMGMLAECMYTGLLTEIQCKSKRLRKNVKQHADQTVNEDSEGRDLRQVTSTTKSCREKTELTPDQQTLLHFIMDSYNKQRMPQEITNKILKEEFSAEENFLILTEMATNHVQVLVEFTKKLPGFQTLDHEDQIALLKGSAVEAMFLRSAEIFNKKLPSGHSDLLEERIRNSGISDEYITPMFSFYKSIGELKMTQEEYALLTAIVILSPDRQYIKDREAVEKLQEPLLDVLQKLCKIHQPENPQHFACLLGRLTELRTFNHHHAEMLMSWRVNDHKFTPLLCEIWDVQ

For the compound `Cc1c(C)c2c(c(C)c1OC(=O)CCC(=O)OCCO)CC[C@@](C)(CCC[C@H](C)CCC[C@H](C)CCCC(C)C)O2`, the Potency entry in experiment [1], in experiment [2], in experiment [5], in experiment [6], in [7] and in experiment [9] was “inactive” each time. Also, the Potency entry in experiment [10] is “inactive”. Besides, the Potency in [3] is 15 µM (active); in experiment [4], 33.5 µM (active); in [8], 33.5 µM (active); in experiment [11], 26.6 µM (active).
As for `C/C=C/C=C/C=O`, the Potency result in experiment [1], in experiment [2], in [3], in experiment [5], in experiment [6] and in experiment [7] was “inactive” throughout. In addition, the Potency entry in [8], in experiment [9], in experiment [12], in [13], in experiment [14] and in experiment [11] was “inactive” in each case.
For `C[C@H]1c2cccc(O)c2C(O)=C2C(=O)[C@]3(O)C(O)=C(C(N)=O)C(=O)[C@@H](N(C)C)[C@@H]3[C@@H](O)[C@@H]21`, the Potency entry in experiment [1], in [2], in experiment [15], in experiment [4], in experiment [5] and in experiment [8] was “inactive” each time. Moreover, the Potency entry in experiment [16], in experiment [12], in experiment [13] and in experiment [11] was “inactive” each time.
On to `CC(CN(C)C)C(C)(O)Cc1ccc(Cl)cc1` (stereo unspecified), for which the Potency result in experiment [1], in experiment [2], in experiment [3], in [4], in experiment [17] and in experiment [5] was “inactive” in each case. Also, the Potency result in experiment [6], in [8], in experiment [9], in experiment [18], in [12] and in experiment [13] was “inactive” each time. Further, the Potency result in experiment [14], in experiment [19] and in experiment [11] was “inactive” in each case.
Consider `CC(=O)NC1(c2cccc(F)c2)CCN(CC[C@@]2(c3ccc(Cl)c(Cl)c3)CN(c3ccccc3)C(=O)CO2)CC1`, for which the Potency entry in experiment [1], in [6], in experiment [7], in experiment [10] and in experiment [14] was “inactive” throughout. For the same compound, the Potency in experiment [2] was 43.4 µM (active); in experiment [3], 43.8 µM (active); in experiment [4], 34.8 µM (active); in experiment [5] it was 19.4 µM (active); in experiment [8], 13.8 µM (active); in experiment [16], 21.9 µM (active). Further, the Potency was 15.5 µM (active) in experiment [12], 24.6 µM (active) in experiment [13] and 39 µM (active) in experiment [11].
On to `CCOC(=O)C1=C(C)NC(C)=C(C(=O)OC)C1c1cccc(Cl)c1Cl` (stereo unspecified), for which the Potency in [1] was 1.88 µM (active). Further, the Potency result in experiment [2], in experiment [3], in experiment [4], in experiment [6], in experiment [8] and in experiment [16] was “inactive” each time. In addition, the Potency result in [18], in [20], in [12] and in experiment [13] was “inactive” throughout.
For the compound `CCCCOc1ccc(OCCCN2CCOCC2)cc1`, the Potency entry in experiment [1], in experiment [2], in experiment [3], in experiment [4], in [5] and in experiment [6] was “inactive” in each case. Further, the Potency entry in experiment [8], in experiment [16], in [20], in experiment [10], in experiment [13] and in [14] was “inactive” in each case. Further, in experiment [11], the Potency entry is “inactive”.
`CC=C(Cl)Cl`: the Potency entry in experiment [1], in [2], in experiment [3], in experiment [4], in experiment [17] and in experiment [5] was “inactive” in each case. The Potency result in experiment [6], in [7], in [8], in experiment [9], in [16] and in experiment [18] was “inactive” in each case. In addition, the Potency result in experiment [12], in experiment [13], in [14], in experiment [19] and in [11] was “inactive” throughout.
`Cc1ccccc1S`: the Potency entry in experiment [1], in experiment [2], in [3], in experiment [4], in experiment [5] and in experiment [8] was “inactive” in each case. The Potency result in experiment [9], in experiment [16], in experiment [18], in [20], in experiment [12] and in experiment [10] was “inactive” each time. Also, the Potency entry in [13], in [14], in experiment [19] and in experiment [11] was “inactive” in each case.
Consider `O=C1c2ccccc2C(=O)C1c1nc2ccccc2c(Br)c1O`, for which the Potency was 9.69 µM (active) in experiment [1] and 1.54 µM (active) in experiment [17]. For the same compound, the Potency result in experiment [2], in experiment [3], in experiment [4], in [5], in experiment [6] and in experiment [7] was “inactive” each time. Also, the Potency entry in experiment [8], in experiment [9], in [16], in experiment [18], in experiment [12] and in experiment [13] was “inactive” throughout. For the same compound, the Potency entry in [14], in experiment [19] and in [11] was “inactive” in each case.
For `Cc1cc(C)cc(N)c1`, the Potency result in [1], in experiment [2], in experiment [3], in experiment [4], in [17] and in experiment [5] was “inactive” each time. In addition, the Potency entry in experiment [6], in [7], in experiment [8], in experiment [9], in experiment [16] and in [18] was “inactive” throughout. The Potency result in [20], in [12], in [10], in [13], in experiment [14] and in experiment [19] was “inactive” in each case. For the same compound, the Potency entry in experiment [11] was “inactive”.
Consider `CCCCCCCCCCC(=O)O`, for which the Potency result in experiment [1], in [2], in experiment [3], in experiment [4], in experiment [5] and in experiment [7] was “inactive” in each case. The Potency entry in experiment [8], in experiment [18], in experiment [12], in experiment [13] and in [11] was “inactive” each time.

The values above are taken from PubChem BioAssay (Tox21).
